Screens: PubChem, several laboratories
Mdm2-MdmX inh – disrupts the human Mdm2-MdmX interaction | SaOS-2 split-luciferase Mdm2/MdmX complementation, luminescence | inhibition, % at 8 µM | actives 3% (n = 330,000) | O15151+Q00987;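 active = inhibition of at least 50% at 8 µM in the primary screen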
Jurkat NFkB inh – lowers PMA/ionomycin-induced NF-kB signal in Jurkat cells; PMA/ionomycin-induced NF-kB luciferase reporter, luminescence; inhibition, % at 4 µM; actives 0.53% (n = 330,000); AID 435003; in the data active = inhibition above about 50%
Beta cell apopt – blocks beta cell apoptosis; actives 0.8% (n = 300,000); INS-1E cytokine-induced death, ATP luminescence, 48 h; percent of positive-control rescue, neutral wells zero; protection from apoptosis, % (test concentration not listed);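 active = Every replicate reaches about 75%, or at least half do and their mean reaches it too, limit read from the data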;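 note: 0% = cytokine-treated negative control wells and 100% = positive control rescue; higher means more ATP so stronger rescue from cytokine killing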
697 NFkB inh – lowers PMA/ionomycin-induced NF-kB signal in 697 B cells | inhibition, % at 4 µM | 697 B-cell NF-kB luciferase reporter, 16 h | AID 435022 | actives 0.33% (n = 330,000); in the data active = inhibition above about 35%
Gli-Sufu antag – Gli-Sufu pathway antagonism | Sufu-KO-LIGHT fibroblasts, Gli luciferase reporter luminescence | inhibition, % at 5 µM | actives 0.74% (n = 340,000);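 active = inhibition above about 55%, limit read from the data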;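 note: 0% = DMSO-treated cells and 100% = wells with medium but no cells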
Mdm2 MdmX conf – confirmation of human Mdm2/MdmX interaction inhibitors; shares compounds with Mdm2-MdmX inh; Mdm2-MdmX binding, luminescent assay; inhibition, % at 8 µM; actives 55% (n = 10,000); AID 489028; in the data active = inhibition above about 40%
Full FLuc ctr – inhibits full-length luciferase, flagging false Mdm2/MdmX hits; shares compounds with Mdm2-MdmX inh; SaOS-2 full-length luciferase counterscreen, luminescence; inhibition, % at 8 µM; actives 77% (n = 6,200); AID 504607;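 active = mean inhibition at 8 µM reaching about 37%, which flags the compound as non-specific, limit read from the data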;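 note: p53-null SaOS-2 cells with luciferase driven by a doxycycline-inducible promoter; compound on cells about two nights before reading with doxycycline added after day one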
Active calls of the source: *; . = no result given. Compounds with a hit are over-represented: about 4% of the library has one in this group of screens.

SMILES	Mdm2-MdmX inh	Jurkat NFkB inh	Beta cell apopt	697 NFkB inh	Gli-Sufu antag	Mdm2 MdmX conf	Full FLuc ctr
CCOC(=O)c1sc(Nc2ccc(F)cc2)nc1C	-6	-10	2	-10	-31	.	.
CN(C[C@H](Cc1ccccc1)N(C[C@@H](CC1CCCCC1)N(CCc1ccccc1)N=O)N=O)N=O	3	4	2	16	18	.	.
Cc1cccc(N2CCN(C(=O)c3cc4c(=O)n(C)c5ccccc5c4n3C)CC2)c1C	35	24	2	-8	4	.	.
Cc1ccc2nc(-c3ccccc3)cc(C(=O)N(C)CC(=O)Nc3ccccc3Br)c2c1	53*	-4	9	-2	7	28	.
O=C(COC(=O)c1ccccn1)NCCc1ccc(Cl)cc1	15	3	1	13	7	.	.
COc1ccc(S(=O)(=O)N2CCN(CC(=O)NC(Cc3ccccc3)C(C)=O)CC2)cc1 (centres undefined)	15	6	-4	5	-1	.	.
COC(=O)[C@@]1(Cc2ccc(F)cc2)[C@H]2c3cc(C(=O)N4CCCC4)n(CCCNc4ncc(C(F)(F)F)cc4Cl)c3C[C@H]2CN1C(=O)c1ccccc1	62*	30	15	10	4	-1	.
O=C(/C=C\Nc1ccccn1)c1ccccc1	-42	-106	2	-249	-72	.	.
CC1CC(N(C(=O)c2ccc(Cl)cc2)c2ccccc2)c2ccccc2N1C(=O)c1ccco1 (centres undefined)	50*	-3	16	-27	7	31	.
COc1cc(/C=N\NC(=O)c2ccc(Cn3nc([N+](=O)[O-])c(Cl)c3C)o2)ccc1O	33	-4	12	10	11	.	.
Oc1c(Cl)cc(Cl)cc1/C=N/Nc1ncc(Br)cn1	67*	33	86*	11	51	69*	23
O=C(Nc1ccc2nc3n(c(=O)c2c1)CCCC3)c1cc([N+](=O)[O-])ccc1F	100*	-2	28	-3	5	91*	52*
COc1ccc(NC(=O)c2ccccc2NC(=O)CSc2ccccc2)cc1	3	-57	8	-68	-44	.	.
Cc1ccc(CS(=O)(=O)c2ccc(C(=O)N3CCN(c4ccccn4)CC3)cc2[N+](=O)[O-])cc1	42	8	-23	8	17	.	.
C#CC[N+](C)(C)CCCCCCCC	23	2	0	0	21	.	.
CCOc1cc(S(=O)(=O)n2ccc(C)n2)ccc1Br	81*	-2	.	15	16	-2	.
Cc1nn(-c2ccccn2)c(C)c1Oc1ccccc1O	11	10	-9	-2	4	.	.
CCC(C)(C)NC(=O)CCCSc1nc2ccccc2[nH]1	-4	-9	-8	-15	-3	.	.
Cc1cc(C)cc(N(CC(=O)NC2CCCC2)C(=O)CNC(=O)c2cccs2)c1	-14	21	-2	13	46	.	.
O=C(ONC1=NCCCCC1)c1ccc(Cl)cc1	70*	3	1	-12	8	19	.
CCN(CC(O)COc1ccc(OCC(O)CN(CC)C2CCCCC2)cc1)C1CCCCC1 (centres undefined)	69*	-21	3	-15	21	12	.
CCCNC(=O)C(Cc1ccc(Cl)cc1)NC(=O)c1ccc(-c2ccccc2)cc1 (centres undefined)	59*	-11	24	4	7	17	.
CCC(=O)Nc1nonc1-c1nc2ccccc2n1Cc1ccccc1	38	-1	-1	-10	-4	.	.
CCN1CCN(C(=O)CN2C(=O)COc3ccc(S(=O)(=O)N4CCOCC4)cc32)CC1	21	7	.	11	-7	.	.
COc1ccc(OC)c(C(=O)N(C[C@H]2CC[C@@H]([C@@H]3CC[C@H](CO)O3)O2)C(C(=O)NC(C)(C)C)c2ccc(-c3ccccc3)cc2)c1 (some centres undefined)	9	.	.	6	23	.	.
COc1ccc2[nH]c(C)c(CCNC(=S)Nc3cccc(C)c3)c2c1	46	-7	.	4	0	.	.
CNc1nc2c(-c3ccc(Cl)cc3)nnn2c2ccccc12	61*	-34	17	-21	-2	42*	69*
